Assay outcomes from PubChem BioAssay.
BaF3 tox = counter-screen for JAK2V617F inhibitors: parental Ba/F3 viability inhibitors; CellTiter-Glo ATP luminescence; inhibition, % at 5.6 µM; actives 1.1% (n = 220,000); AID 1486;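 active = inhibition above a per-campaign cutoff, the mean inhibition of all tested compounds plus 3 SD, cut at about 27% in these data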
APP 5UTR inh = APP translation inhibition; SH-SY5Y APP 5'UTR-luciferase reporter, luminescence; inhibition, % at 2 µM; actives 0.82% (n = 190,000); AID 1285;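 active = inhibition above a set limit, derived from the sample mean plus 3 SD, cut at about 45% in these data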
IEC-6 tox = kills IEC-6 intestinal cells in KLF5 counter-screen | IEC-6 cytotoxicity, luminescence viability | inhibition, % at 5 µM | actives 0.78% (n = 290,000)
Ba/F3 V617F tox = reduce viability of Ba/F3 cells dependent on JAK2V617F; AID 1446; Ba/F3 EpoR-JAK2V617F viability, ATP luminescence; inhibition, % at 5.6 µM; actives 1.1% (n = 220,000);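 active = inhibition above the campaign mean plus 3 SD over all tested compounds, cut at about 24% in these data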;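 note: cytokine-independent growth of Ba/F3 cells driven by EpoR plus mutant JAK2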
KLF5 inhibitor = kruppel-like factor 5 inhibition; DLD-1 KLF5 promoter-luciferase reporter, luminescence; inhibition, % at 5 µM; actives 0.23% (n = 290,000);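 active = inhibition above a per-plate limit of that plate's mean compound inhibition plus 3 SD, cut at about 60% in these data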;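 note: higher means less KLF5 promoter-driven luciferase light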
IEC-6 cytotox cf = confirmation of cytotoxic compounds in rat IEC-6 intestinal epithelial cells; shares compounds with IEC-6 tox; IEC-6 rat intestinal epithelial viability, luminescence; inhibition, % at 5 µM; actives 63% (n = 1,900); AID 1907
Each line names hits and unclear results; the compound was inactive in the other large screens (follow-up assays come after a bar, where shown). Rows were chosen to be rich in hits. Some 1.8% of all compounds tested hit in one or more screens of this group. Cut-off read from the data, not from the text of the source, unless noted: active = inhibition above about 22%; inactive = the rest.

COc1ccccc1/C=N\NC(=O)c1c(C)nc2ccc(Cl)cn12	none (no result: BaF3 tox, APP 5UTR inh, Ba/F3 V617F tox)
COc1ccc(NC(=O)c2ccco2)cc1NC(=O)c1cccc(F)c1	none (no result: BaF3 tox, APP 5UTR inh, Ba/F3 V617F tox)
COc1ccccc1/C=N/NC(=O)c1cc2c(OC)c(OC)ccc2[nH]1	IEC-6 tox 47 (no result: BaF3 tox, APP 5UTR inh, Ba/F3 V617F tox) | IEC-6 cytotox cf inactive
O=C(N/N=C/c1ccc2c(c1)OCO2)c1cccc(NC(=O)c2ccccc2Cl)c1	IEC-6 tox 36 (no result: BaF3 tox, APP 5UTR inh, Ba/F3 V617F tox) | IEC-6 cytotox cf inactive
Cc1cccc(C(=O)NC(C(=O)Nc2nc(-c3ccccn3)cs2)C(C)C)c1 (stereo unspecified)	IEC-6 tox 48.9 | IEC-6 cytotox cf 42.1
Cc1ccc(-c2cc(C(=O)N/N=C/c3c(C)nn(-c4ccccc4)c3C)n[nH]2)s1	BaF3 tox 82, APP 5UTR inh 92, IEC-6 tox 68, Ba/F3 V617F tox 74 | IEC-6 cytotox cf 56
NNC(=O)c1cc(-c2cccs2)nc2ccccc12	IEC-6 tox 32 (no result: APP 5UTR inh) | IEC-6 cytotox cf inactive
Cc1cc(C)n(-c2nc3ccccc3c(=O)n2OCC#N)n1	IEC-6 tox 86 (no result: BaF3 tox, APP 5UTR inh, Ba/F3 V617F tox) | IEC-6 cytotox cf 52
O=c1[nH]c(NCc2ccco2)nnc1Cc1ccccc1Cl	IEC-6 tox 22.2 | IEC-6 cytotox cf inactive
Cc1ccccc1CN1CCC(CNC(=O)C2CCCN(c3ncnc4c3nc3n4CCCCC3)C2)CC1 (stereo unspecified)	none (no result: BaF3 tox, APP 5UTR inh, Ba/F3 V617F tox)
COc1ccccc1/C=C/C(=O)Nc1ccc2c(c1)OCCO2	IEC-6 tox 24.7 | IEC-6 cytotox cf inactive
Cc1ccccc1SCCNC(=O)c1ccccc1Br	none
O=c1[nH]c(/C=C/c2ccccc2F)nc2ccccc12	IEC-6 tox 79 (no result: BaF3 tox, APP 5UTR inh, Ba/F3 V617F tox) | IEC-6 cytotox cf 63
CC(C)c1c(C(=O)N/N=C/c2cccc3ccccc23)nnn1-c1nonc1N	none (no result: BaF3 tox, APP 5UTR inh, Ba/F3 V617F tox)
COc1ccc2c(c1OC)C(=O)N1C2SC(C)(C)[C@H]1C(=O)NC1CC1 (stereo partly specified)	none (no result: BaF3 tox, APP 5UTR inh, Ba/F3 V617F tox)
CN1/C(=C\C(=O)C(F)F)C(C)(C)c2ccccc21	none
COc1cccc(/C=N/NC(=O)c2ccc(-c3ccccc3)cc2)c1O	none
Nc1nnn(CC(=O)N/N=C/c2cccc3ccccc23)n1	APP 5UTR inh 62
O=C(NCC1CCCO1)c1ccc([N+](=O)[O-])s1 (stereo unspecified)	none (no result: BaF3 tox, APP 5UTR inh, Ba/F3 V617F tox)
O=C(O)CSc1cc(NS(=O)(=O)c2ccc(Cl)cc2)c2ccccc2c1O	IEC-6 tox 57 (no result: BaF3 tox, APP 5UTR inh, Ba/F3 V617F tox) | IEC-6 cytotox cf inactive
CCOCCCNC(=O)c1cc2c(s1)-c1ccccc1SC2	none (no result: BaF3 tox, APP 5UTR inh, Ba/F3 V617F tox)
Cn1c(=O)c2cc(S(=O)(=O)Nc3ccc4c(c3)OCO4)ccc2n(C)c1=O	IEC-6 tox 22 | IEC-6 cytotox cf inactive
Cc1cc(C(=O)N/N=C/c2ccc3c(c2)OCO3)c2ccccc2n1	BaF3 tox 52, IEC-6 tox 39, Ba/F3 V617F tox 56 (no result: APP 5UTR inh) | IEC-6 cytotox cf 35
O=C(Nc1ccc(N2CCN(C(=O)c3ccccc3F)CC2)cc1)c1cncc(Br)c1	none (no result: BaF3 tox, APP 5UTR inh, Ba/F3 V617F tox)
O=C(Nc1nc(-c2ccccn2)cs1)c1ccc(Cl)s1	APP 5UTR inh 77.2, IEC-6 tox 45.0 | IEC-6 cytotox cf 75.4
COc1ccccc1OCC(=O)/C=C1/N(C)c2ccccc2C1(C)C	none
CCOc1cc(S(=O)(=O)NCc2ccncc2)ccc1Cl	BaF3 tox 84.3, IEC-6 tox 24.0, Ba/F3 V617F tox 63.9 | IEC-6 cytotox cf inactive
O=C(OCN1C(=O)c2ccccc2C1=O)c1cccc(OC(F)F)c1	none (no result: BaF3 tox, APP 5UTR inh, Ba/F3 V617F tox)
Cc1nc2c3cc(Cl)ccc3n(CCN3CCCCC3)c2s1	BaF3 tox 36, IEC-6 tox 41 | IEC-6 cytotox cf inactive
CC1=CN2C(=NC(=O)CC2(C)C(=O)N(CC(=O)NC2CCCC2)Cc2ccc(Cl)cc2)C=C1 (stereo unspecified)	none (no result: BaF3 tox, APP 5UTR inh, Ba/F3 V617F tox)
CCn1cc(C(=O)NCC(OC)OC)c(=O)c2cc(S(=O)(=O)N3CCC(C)CC3)ccc21	IEC-6 tox 31.7 (no result: BaF3 tox, APP 5UTR inh, Ba/F3 V617F tox) | IEC-6 cytotox cf 24.8
C1CCC(c2nn3c(-c4n[nH]c5c4CCC5)nnc3s2)CC1	none
CCN1CCN(Cc2ccc(NC(=O)c3ccc(C)c(NC(=O)C(=O)c4c[nH]c5ccccc45)c3)cc2C(F)(F)F)CC1	IEC-6 tox 55 (no result: BaF3 tox, APP 5UTR inh, Ba/F3 V617F tox) | IEC-6 cytotox cf inactive
O=C(Oc1ccc(Oc2ccccc2)cc1)N1CCC(O)CC1	none (no result: BaF3 tox, APP 5UTR inh, Ba/F3 V617F tox)
N=c1ccn2c(n1)OC1C(O)C(CO)OC12 (stereo unspecified)	BaF3 tox 80.3, IEC-6 tox 92.3, Ba/F3 V617F tox 74.5 (no result: APP 5UTR inh) | IEC-6 cytotox cf 72.3
O=C(CCl)N(c1ccccc1)c1c[nH]c2ccccc12	BaF3 tox 50.0, IEC-6 tox 33.8, Ba/F3 V617F tox 101.1 | IEC-6 cytotox cf inactive
